This is an account of results in the supplement of paper PMC7156485.

What all share (conditions): concentration: 10 µM; 24 h
The test system of test [1] is HCC1569. The test is described as follows: cell number relative to DMSO (% of DMSO); higher = more cells (less growth inhibition / toxicity). In short, it runs like this:
(§1)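 H1.0 nuclear intensity or cell number is expressed as percent of the plate control, with the median of replicates taken. HCC1569 and TDF cells were treated with compounds at 10 µM for 24 h at 37 °C, in triplicate, then fixed and immunostained for H1.0 with DAPI as a nuclear stain. HCC1569 values were smoothed to correct for positional effects.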

Test [2] deals with TDF. Described as above. Put shortly:
as §1

The test system of test [3] is TDF. The test is described as follows: H1.0 immunofluorescence intensity relative to DMSO (% of DMSO); higher = stronger H1.0 induction, active = 120 or more. Put shortly: as §1
The subject of test [4] is HCC1569. The test is described as follows: H1.0 immunofluorescence intensity relative to DMSO (% of DMSO); higher = stronger H1.0 induction, active = 140 or more. In short, it runs like this:
as §1

± gives the standard deviation of the averaged measurements.
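For H1.0 immunofluorescence intensity relative to DMSO in this document: TDF is a line of transformed human dermal fibroblasts of mesenchymal origin.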
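For cell number relative to DMSO in this document: TDF denotes transformed human dermal fibroblasts of mesenchymal origin.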

Consider `COC(=O)c1cc2c(cn1)[nH]c1ccccc12` [Methyl beta-carboline-3-carboxylate], for which the cell number in the test with HCC1569 [1] is 98.8; in the test with TDF [2], 105. Further, the H1.0 immunofluorescence intensity with TDF [3] is 90.1 (inactive); in the test on HCC1569 [4], 95.3 (inactive).

For the molecule `CCCn1c(C)c(C(=O)c2cccc3ccccc23)c2ccccc21`, the cell number with HCC1569 [1] was found to be 99.3; in the test on TDF [2] it was 88.2. The results for the H1.0 immunofluorescence intensity with TDF [3] and in the test with HCC1569 [4] were 96.2 (inactive) and 100 (inactive), respectively.

`NCC(CP(=O)(O)O)c1ccc(Cl)cc1` (stereo unspecified) [Phaclofen]: the cell number with HCC1569 [1] was 106; in the test on TDF [2] it was 100. The H1.0 immunofluorescence intensity with TDF [3] is 95.8 (inactive); with HCC1569 [4], 79.9 (inactive).

For the molecule `CC(C)N(CCC(C(N)=O)(c1ccccc1)c1ccccn1)C(C)C` (stereo unspecified) [Disopyramide], the cell number was found to be 99.8 with HCC1569 [1] and 106 in the test with TDF [2]. Moreover, the H1.0 immunofluorescence intensity in the test with TDF [3] is 103 (inactive); in the test on HCC1569 [4], 98.5 (inactive).

Consider `C=CCN1CCC23c4c5ccc(O)c4OC2C(=NN=C2CCC4(O)C6Cc7ccc(O)c8c7C4(CCN6CC=C)C2O8)CCC3(O)C1C5.Cl.Cl` (stereo unspecified) [Naloxonazine dihydrochloride], for which the figures for the cell number in the test on HCC1569 [1] and in the test with TDF [2] were 77.5 and 62.9, respectively. For the same molecule, the figures for the H1.0 immunofluorescence intensity in the test on TDF [3] and with HCC1569 [4] were 126 (active) and 121 (inactive), respectively.

On to `CCCCCC(C=CC=CCCCCCCCC(=O)O)OO` (stereo unspecified), for which the cell number was 99.9 in the test with HCC1569 [1] and 108 in the test on TDF [2]. The H1.0 immunofluorescence intensity with TDF [3] was 99.2 (inactive); with HCC1569 [4], 94.4 (inactive).

As to `CC1=CC(=O)C2=C(C)CC(O)C3C(C)C(=O)OC3C12` (stereo unspecified) [Austricin], the results for the cell number with HCC1569 [1] and in the test on TDF [2] were 101 and 97.7, respectively. The H1.0 immunofluorescence intensity with TDF [3] was 96.7 (inactive); in the test on HCC1569 [4], 98.1 (inactive).

`NCCCNCCSP(=O)(O)O` [Amifostine]: the cell number in the test on HCC1569 [1] worked out at 102.2 ± 1; in the test on TDF [2], 104 ± 2.8. The H1.0 immunofluorescence intensity with TDF [3] was 91.8 (inactive); with HCC1569 [4] it was 98.1 (inactive).

In the case of `CCCCC(C)C(OC(=O)CC(CC(=O)O)C(=O)O)C(CC(C)CCCCCCC(O)CC(O)C(C)N)OC(=O)CC(CC(=O)O)C(=O)O` (stereo unspecified) [Fumonisin B2], the results for the cell number with HCC1569 [1] and with TDF [2] were 100 and 102, respectively. The values for the H1.0 immunofluorescence intensity in the test with TDF [3] and in the test with HCC1569 [4] were 97.3 (inactive) and 89.7 (inactive), respectively.
